SMILES strings stand for the structures. Unmarked numbers belong to inactive results. For some of these results: Measured potencies and affinities stand elsewhere. Active and inactive are the calls of the source. Unless noted, the rule behind the calls is not given here. Non-standard residues stand in square brackets, D forms with d. Residues, ends and D or L forms follow the SMILES beside them. *: point of attachment. Butanoyl(4-(4-HOPh)) = O=C(CCCc1ccc(O)cc1)*

Results on 20 compounds are retold here after PubChem BioAssay.

Test [1] can be described thus: antimalarial activity against Dd2 strain (AID 2302;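 active = growth inhibition above 50% at the single 2 µM test dose, taken to imply half-maximal potency below 2 µM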;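 note: 0% = DMSO untreated growth and 100% = chloroquine plus artemisinin killed control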). The note with it: P. falciparum Dd2 in RBCs, LDH growth readout, 72 h; at 2 µM; active compounds read high.
Test [2] in a line: HepG2 cytotoxicity, primary screen, cytotoxicity control for P. falciparum antimalarial project, cell-based, ATP luminescence (AID 2303;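 active = inhibition above 50%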;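 note: 0% = DMSO wells and 100% = digitonin-killed cells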). The following applies: HepG2 viability, 24-48 h, at 10 µM, active compounds read high.
Test [3] has as its target L-lactate dehydrogenase (Plasmodium falciparum (isolate CDC / Honduras)) (UniProt Q27743). Nature of the test: PfLDH activity inhibition – cell lysate, 3D7 strain, counter-screen for P. falciparum growth inhibition project (AID 2304).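 Note: 0% = vehicle and 100% = reference inhibitor.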 The note with it: P. falciparum 3D7 crude extract, LDH APAD/NBT absorbance; at 2 µM; active compounds read high. Background: The purpose of a counterscreen is to sort out artefacts and off-target activity.

Test [4] can be described thus: inhibition of 3D7 malaria parasite growth – strain 3D7 (AID 2306).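 Note: 0% = DMSO wells and 100% = chloroquine plus artemisinin control wells.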 The note with it: P. falciparum 3D7 erythrocytic growth, LDH absorbance, 72 h; at 2 µM; active compounds read high.
In test [5] the target is Calcium-dependent protein kinase 1 (Plasmodium falciparum (isolate 3D7)) (UniProt P62344). Nature of the test: PfCDPK1 kinase inhibitors, biochemical, TCAMS library (AID 1159585; cut-off not given, nearly all actives have IC50 up to about 0.98 µM;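 note: inhibitors leave more ATP so luminescence rises with inhibition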). The note with it: recombinant PfCDPK1, Kinase-Glo ATP depletion luminescence. Background: In Kinase-Glo more light means more ATP remaining.
Test [6] addresses Plasmodium falciparum protein kinase 6 (PK6, PF3D7_1337100) (UniProt Q8IDW1). Nature of the test: PfPK6 kinase inhibitors, biochemical, TCAMS library (AID 1159586). The following applies: recombinant PfPK6, Kinase-Glo ATP depletion luminescence.
Test [7] has as its target Protein kinase 7 (PK7), Plasmodium falciparum 3D7 (PF3D7_0213400) (UniProt Q7YTF7). As to the kind of experiment: inhibition of Plasmodium PK7 catalytic activity – biochemical, TCAMS antimalarial set, Kinase-Glo luminescence (AID 1159587). The following applies: recombinant PfPK7, Kinase-Glo ATP depletion luminescence.
For test [8], the target named is Calcium-dependent protein kinase 4 (Plasmodium falciparum (isolate 3D7)) (UniProt Q8IBS5). Nature of the test: PfCDPK4 kinase inhibitors, biochemical, TCAMS library (AID 1159588; cut-off not given, nearly all actives have IC50 up to about 0.91 µM). The following applies: recombinant PfCDPK4, Kinase-Glo ATP depletion luminescence.
Chain of Calcium-dependent protein kinase 4 (Plasmodium falciparum (isolate 3D7)) (Q8IBS5 whole entry, looked up): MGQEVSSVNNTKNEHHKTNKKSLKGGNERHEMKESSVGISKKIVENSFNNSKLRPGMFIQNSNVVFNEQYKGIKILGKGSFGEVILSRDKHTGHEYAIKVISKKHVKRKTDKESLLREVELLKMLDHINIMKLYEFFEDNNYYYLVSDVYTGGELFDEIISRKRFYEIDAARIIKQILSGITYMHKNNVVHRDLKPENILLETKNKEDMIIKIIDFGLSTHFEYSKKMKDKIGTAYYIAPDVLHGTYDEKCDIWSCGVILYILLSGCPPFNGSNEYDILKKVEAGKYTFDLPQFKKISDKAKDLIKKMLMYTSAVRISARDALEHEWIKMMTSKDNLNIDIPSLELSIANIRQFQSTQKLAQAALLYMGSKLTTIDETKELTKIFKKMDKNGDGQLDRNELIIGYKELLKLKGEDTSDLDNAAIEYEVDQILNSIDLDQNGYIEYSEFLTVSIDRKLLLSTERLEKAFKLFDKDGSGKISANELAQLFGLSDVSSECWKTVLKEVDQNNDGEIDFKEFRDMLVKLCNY

Chain of Calcium-dependent protein kinase 1 (Plasmodium falciparum (isolate 3D7)) (P62344 whole entry, looked up): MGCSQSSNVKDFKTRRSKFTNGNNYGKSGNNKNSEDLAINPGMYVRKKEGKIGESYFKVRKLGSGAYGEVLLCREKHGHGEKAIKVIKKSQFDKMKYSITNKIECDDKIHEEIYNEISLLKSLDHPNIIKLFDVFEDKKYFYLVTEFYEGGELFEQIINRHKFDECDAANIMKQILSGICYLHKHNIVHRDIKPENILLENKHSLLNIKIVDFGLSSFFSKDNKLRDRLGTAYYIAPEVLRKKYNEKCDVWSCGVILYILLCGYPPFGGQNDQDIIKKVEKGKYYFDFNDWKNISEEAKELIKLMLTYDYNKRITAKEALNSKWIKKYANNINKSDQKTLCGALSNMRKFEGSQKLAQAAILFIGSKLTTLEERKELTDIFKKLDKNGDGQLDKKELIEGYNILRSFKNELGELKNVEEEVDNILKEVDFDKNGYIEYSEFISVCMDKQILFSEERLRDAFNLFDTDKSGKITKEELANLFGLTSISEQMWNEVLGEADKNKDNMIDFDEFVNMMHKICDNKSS
Chain of Protein kinase 7 (PK7), Plasmodium falciparum 3D7 (PF3D7_0213400) (Q7YTF7 1-343): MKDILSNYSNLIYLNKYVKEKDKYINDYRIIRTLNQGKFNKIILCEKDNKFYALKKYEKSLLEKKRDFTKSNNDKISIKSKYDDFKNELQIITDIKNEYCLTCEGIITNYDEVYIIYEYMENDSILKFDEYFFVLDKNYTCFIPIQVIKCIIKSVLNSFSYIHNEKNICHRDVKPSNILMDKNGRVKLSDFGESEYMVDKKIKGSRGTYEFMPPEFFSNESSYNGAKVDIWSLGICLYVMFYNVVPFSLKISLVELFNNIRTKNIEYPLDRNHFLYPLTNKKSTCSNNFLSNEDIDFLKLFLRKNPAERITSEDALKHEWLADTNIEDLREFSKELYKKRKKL
Chain of Plasmodium falciparum protein kinase 6 (PK6, PF3D7_1337100) (Q8IDW1 1-305): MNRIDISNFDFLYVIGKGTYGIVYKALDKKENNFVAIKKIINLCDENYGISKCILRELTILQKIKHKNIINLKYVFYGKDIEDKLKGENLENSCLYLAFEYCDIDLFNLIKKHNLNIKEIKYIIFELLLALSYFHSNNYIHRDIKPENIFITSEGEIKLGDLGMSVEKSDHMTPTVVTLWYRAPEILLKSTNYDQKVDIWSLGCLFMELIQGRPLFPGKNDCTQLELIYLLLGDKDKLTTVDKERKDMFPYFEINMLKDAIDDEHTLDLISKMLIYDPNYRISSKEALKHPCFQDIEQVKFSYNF
Chain of L-lactate dehydrogenase (Plasmodium falciparum (isolate CDC / Honduras)) (Q27743 whole entry, looked up): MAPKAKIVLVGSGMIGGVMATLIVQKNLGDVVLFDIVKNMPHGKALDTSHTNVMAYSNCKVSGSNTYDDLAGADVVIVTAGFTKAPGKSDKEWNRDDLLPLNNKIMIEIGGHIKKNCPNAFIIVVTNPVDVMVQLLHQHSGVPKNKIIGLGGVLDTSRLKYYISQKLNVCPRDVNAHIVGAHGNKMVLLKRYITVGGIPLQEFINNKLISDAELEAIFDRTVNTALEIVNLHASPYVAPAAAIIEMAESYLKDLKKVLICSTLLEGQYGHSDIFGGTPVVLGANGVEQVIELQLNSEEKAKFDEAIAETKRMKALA

For `Cc1cc(-c2ccc3c(c2)CCN(CCC2CCC(NC(=O)/C=C/c4ccccc4F)CC2)CC3)on1` (stereo not given), the growth inhibition was 13% in test [1] and 94% (active) in test [4]. Besides, the inhibition – broadly, the drop in the measured response relative to a control, in per cent – in test [2] was 26%; in test [3], -4%. The result in test [5], in test [6], in test [7] and in test [8] was inactive.

Take `CN(C)c1ccc(C=CC(=O)NC(=O)c2ccccc2O)cc1`: the figures for the growth inhibition in test [1] and in test [4] were 97% (active) and 92% (active), respectively. Further, the figures for the inhibition in test [2] and in test [3] were 6% and -1%, respectively. Further, the result in test [5], in test [6], in test [7] and in test [8] was inactive.

With `CN1CCCC1CCNCc1ccc(-c2ccc(CNCCc3ccccc3)cn2)cc1` (stereo not given), the growth inhibition in test [1] is 99% (active); in test [4], 101% (active). Also, the inhibition in test [2] is 25%; in test [3], 2%. In addition, the outcome in test [5], in test [6], in test [7] and in test [8] was inactive.

As to `OC(CNCc1ccccc1)c1cc(OCc2ccccc2)cc(OCc2ccccc2)c1` (stereo not given), the values for the growth inhibition in test [1] and in test [4] were 76% (active) and 98% (active), respectively. Besides, the figures for the inhibition in test [2] and in test [3] were -14% and 3%, respectively. Also, the result in test [5], in test [6], in test [7] and in test [8] was inactive.

Regarding `CCCCCC1c2[nH]c3ccccc3c2CCN1C(=O)OCc1ccccc1` (stereo not given), the growth inhibition in test [1] is 68% (active); in test [4], 93% (active). Also, the inhibition is 3% in test [2] and -3% in test [3]. Besides, the result in test [5], in test [6], in test [7] and in test [8] was inactive.

Consider `CCC(C)NC(=O)Nc1cccc(-c2cccc(-c3nc4c(C)cccc4[nH]3)c2)c1` (stereo not given), for which the figures for the growth inhibition in test [1] and in test [4] were 27% and 101% (active), respectively. The inhibition is 3% in test [2] and 5% in test [3]. Moreover, the outcome in test [5], in test [6], in test [7] and in test [8] was inactive.

As for `O=C(COc1ccccc1)N(Cc1ccc(-c2ccc(CNC3Cc4ccccc4C3)cc2)cc1)C1CCNCC1`, the growth inhibition was 8% in test [1] and 100% (active) in test [4]. In addition, the inhibition in test [2] was 26%; in test [3], -1%. Moreover, the result in test [5], in test [6], in test [7] and in test [8] was inactive.

On to `CC(CN1CCN(C)CC1)C(=O)Nc1cccc(-c2cccc(-c3nc4ccc(F)cc4[nH]3)c2)c1` (stereo not given), for which the growth inhibition is 78% (active) in test [1] and 101% (active) in test [4]. The inhibition in test [2] is 23%; in test [3] it was -2%. Moreover, the result in test [5], in test [6], in test [7] and in test [8] was inactive.

Consider `CCCCCCN(C(=O)OCc1ccccc1)[C@@H]1CCN(C(=O)OC(C)(C)C)C[C@H]1C(=O)OCC`, for which the growth inhibition in test [1] and in test [4] was 96% (active) in each case. Also, the results for the inhibition in test [2] and in test [3] were 9% and -6%, respectively. For the same compound, the result in test [5], in test [6], in test [7] and in test [8] was inactive.

Take `CN1CCN(CCNc2c3ccccc3nc3ccc4ccccc4c23)CC1`: the growth inhibition in test [1] and in test [4] was 99% (active) throughout. Besides, the inhibition in test [2] was 22%; in test [3] it was -6%. In addition, the result in test [5], in test [6], in test [7] and in test [8] was inactive.

Consider `COc1ccc(CNc2nc(Nc3cccc(C#N)c3)nc(Nc3cccc(C#N)c3)n2)cc1Cl`, for which the growth inhibition was 83% (active) in test [1] and 101% (active) in test [4]. The values for the inhibition in test [2] and in test [3] were -4% and 4%, respectively. Besides, the result in test [5], in test [6], in test [7] and in test [8] was inactive.

For the compound `CCC(C)(C)C1CCc2nc(N)nc(N)c2C1` (stereo not given), the growth inhibition in test [1] was 97% (active); in test [4], 95% (active). The inhibition in test [2] was 71% (active); in test [3], 4%. Moreover, the result in test [5], in test [6], in test [7] and in test [8] was inactive.

As to `CCCC(C)Nc1nc(C)cc(N[C@@H](Cc2ccccc2)C(=O)NCc2ccc(C)cc2)n1` (stereo not given in full), the growth inhibition in test [1] is 93% (active); in test [4] it was 101% (active). Also, the figures for the inhibition in test [2] and in test [3] were 22% and 5%, respectively. In addition, the result in test [5], in test [6], in test [7] and in test [8] was inactive.

As for `Oc1ccc(CN2CC[C@@H](N3CCN(CCc4ccccc4)CC3)[C@H](O)C2)cc1Cl`, the figures for the growth inhibition in test [1] and in test [4] were 77% (active) and 100% (active), respectively. For the same compound, the figures for the inhibition in test [2] and in test [3] were 0% and 2%, respectively. Also, the outcome in test [5], in test [6], in test [7] and in test [8] was inactive.

As for `CN1CCN(c2ccnc3ccc(NC(=O)Nc4ccc(-c5ccncc5)c(C#N)c4)cc23)CC1`, the growth inhibition in test [1] was 99% (active); in test [4], 101% (active). The values for the inhibition in test [2] and in test [3] were 32% and -3%, respectively. The outcome in test [5], in test [6], in test [7] and in test [8] was inactive.

Turning to `CN(C)c1cccc2c1nc(-c1ccc3c(c1)CCO3)n2CCNCc1ccccc1`, the growth inhibition in test [1] was 85% (active); in test [4] it was 99% (active). For the same compound, the inhibition in test [2] is 6%; in test [3], 0%. The outcome in test [5], in test [6], in test [7] and in test [8] was inactive.

Consider `O=C(NCC(=O)N1CCC[C@H]1C(=O)O)[C@@H](Cc1ccccc1)NC(=O)[C@@H]1CCCN1C(=O)CCCc1ccc(O)cc1` ({Butanoyl(4-(4-HOPh))}-P[dF]GP-OH), for which the growth inhibition is 1% in test [1] and 81% (active) in test [4]. Besides, the results for the inhibition in test [2] and in test [3] were 1% and 3%, respectively. Also, the outcome in test [5], in test [6], in test [7] and in test [8] was inactive.

Consider `CC(C)N(CCOc1ccc2c(c1)N(C(=O)Nc1cc(Br)cc(C(F)(F)F)c1)CC2)C(C)C`, for which the growth inhibition in test [1] was 100% (active); in test [4], 101% (active). Also, the inhibition in test [2] was 8%; in test [3], 5%. The outcome in test [5], in test [6], in test [7] and in test [8] was inactive.

Regarding `CCC(C)(C)NC(=O)C(c1cccc(OC)c1)N(C(=O)CNC(=O)c1cccs1)c1ccc2c(c1)OCCO2` (stereo not given), the growth inhibition is 76% (active) in test [1] and 100% (active) in test [4]. The inhibition in test [2] and in test [3] was -7% throughout. For the same compound, the result in test [5], in test [6], in test [7] and in test [8] was inactive.

Consider `COc1ccccc1NC(=S)N/N=C/c1ccc(O)cc1O`, for which the results for the growth inhibition in test [1] and in test [4] were 80% (active) and 89% (active), respectively. Further, the values for the inhibition in test [2] and in test [3] were 35% and -5%, respectively. For the same compound, the outcome in test [5], in test [6], in test [7] and in test [8] was inactive.
